# In the library only some 3.4% were active in any assay of this set; here they are far more common.
# GPR151 activ: activators of human GPR151; Q8TDV0; PathHunter beta-arrestin GPR151 cells, luminescence; activation, % at 11.2 µM; hit rate 1% among 650,000; in the data active means activation above about 4.9%;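 further: 0% = median of compound wells and 100% = cells with positive control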
# TEAD-YAP block: TEAD-YAP interaction inhibition; HEK-TIYL cells, TEAD-Gal4/YAP UAS-luciferase luminescence; inhibition, % at 9.12 µM; hit rate 1.4% among 640,000; AID 1259422; in the data active means inhibition above about 32%;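 further: 0% = median of test compound wells and 100% = reference inhibitor wells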
# MITF inh: blocks human microphthalmia-associated transcription factor | O75030 | AlphaScreen MITF homodimerization, bead proximity signal | inhibition, % at 2.6 µM | hit rate 0.91% among 650,000; in the data active means inhibition above about 50%;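 further: 0% = vehicle wells with protein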
# Target sequence (O75030 whole entry, looked up): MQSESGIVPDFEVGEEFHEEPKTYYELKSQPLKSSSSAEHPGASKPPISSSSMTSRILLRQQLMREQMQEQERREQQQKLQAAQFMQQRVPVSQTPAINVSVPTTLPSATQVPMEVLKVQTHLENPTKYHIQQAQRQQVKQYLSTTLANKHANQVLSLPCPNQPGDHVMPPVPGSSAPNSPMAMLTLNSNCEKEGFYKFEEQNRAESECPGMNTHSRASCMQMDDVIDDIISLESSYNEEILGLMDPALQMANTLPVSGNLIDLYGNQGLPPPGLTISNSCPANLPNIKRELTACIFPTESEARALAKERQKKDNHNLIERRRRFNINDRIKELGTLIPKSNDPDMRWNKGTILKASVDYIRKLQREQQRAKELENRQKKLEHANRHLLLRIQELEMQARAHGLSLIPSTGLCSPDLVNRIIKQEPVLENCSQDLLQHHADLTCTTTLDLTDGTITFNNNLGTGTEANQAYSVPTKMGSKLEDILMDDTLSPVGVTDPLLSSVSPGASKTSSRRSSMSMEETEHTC
# FBW7 activator: activators of human E3 ligase FBW7 | Q969H0 | AlphaScreen FBW7–phospho-cyclin E peptide binding, activator screen | normalized activity (activation), % at 26.1 µM | hit rate 0.13% among 650,000 | AID 1259310; in the data active means normalized activity above about 1.9%;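 further: purified mutant Fbw7 with reduced substrate affinity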
# The depositor's hits bear a star.
SMILES,GPR151 activ,TEAD-YAP block,MITF inh,FBW7 activator
c1ccc2cc(CN3CCOCC3)ccc2c1,0.6,-17.4,-4.7,-0.2
COC(=O)Nc1cc([N+](=O)[O-])cc([N+](=O)[O-])c1Br,4.5,98.7*,-4.4,-0.3
Cc1ccc(S(=O)(=O)N2C(=O)CCC2c2nc(-c3ccccn3)no2)cc1 (configuration not stated),-0.2,38.9*,4.7,-0.4
COc1ccc(C2CC(=O)C3=C(C2)NC(C)=C(C(=O)OC2CCCCC2)C3c2cccc(C)c2)cc1OC (configuration not stated),0.3,46.1*,7.4,0.5
Cc1nnsc1C(=O)N1CCC[C@@H]2CN(Cc3ccc(F)cc3)CC[C@H]21,0.8,-8.3,8.2,-0.1
O=S(=O)(c1ccc(-c2csc(=Nc3ccccc3)n2CCc2ccccc2)cc1)N1CCOCC1,-0.7,-15.6,-1.4,0.1
N#C/C(=C\c1ccc(O)c(Br)c1)c1nc(-c2ccc3c(c2)OCO3)cs1,-0.1,-10.6,0.9,0.1
CN(Cc1cc(Br)c(O)c2ncccc12)C1CCCCC1,1.9,86.5*,79.2*,-0.6
N#Cc1cc2cc3c(cc2nc1SCC(=O)NCc1cccs1)OCCO3,-0.8,46.4*,6.6,0.7
COc1ccc(N=C2O/C(=C\c3sc(=S)n(CC4CCCO4)c3O)N=C2C#N)cc1 (configuration not stated),-1.4,9.1,51.7*,-0.5
Nc1ncnc(N/N=C/c2ccccc2OC(F)F)c1[N+](=O)[O-],-7.8,47.7*,8.0,-0.6
CCC[C@@H]1NC(=O)[C@@H]2C[C@H](NC(=O)c3ccccc3)CN2C1=O,-0.7,10.4,16.6,0.8
O=C(COc1ccc(Cl)cc1Cl)Nc1cccc(O)c1,-0.7,71.5*,15.0,0.1
Cc1cc(C)c2c(N)c(C(=O)Nc3nccs3)sc2n1,-1.4,70.3*,0.0,0.5
Cn1c(SCC#N)nnc1-c1cccc([N+](=O)[O-])c1,-1.5,32.2*,-5.1,-0.3
O=C(CSc1ccccc1C(=O)O)Nc1ccc(Oc2ccccc2)cc1,-1.4,1.8,8.5,-0.1
CCOC(=O)c1c(NC(=O)CSc2nnc(CNC(=O)c3ccc(C)c([N+](=O)[O-])c3)n2C)sc2c1CCCCC2,0.3,0.4,11.2,0.1
C=CCOc1ccc(/C=c2\sc3nc(-c4ccc(Br)cc4)nn3c2=O)cc1,0.6,-6.2,3.2,0.1
O=C(N/N=C/c1ccccn1)c1ccc([N+](=O)[O-])cc1Cl,1.8,-4.6,26.9,-0.8
COc1ccc(N2CC(C(=O)Nc3cccc4ccccc34)CC2=O)cc1 (configuration not stated),1.5,-3.9,7.5,0.1
Fc1ccccc1CN1CCCCCC1,-0.5,1.3,16.4,0.1
O=C(Nc1ccccc1-n1ccnc1)c1ncoc1-c1ccccc1C(F)(F)F,0.8,5.6,7.5,0.1
CCOC(=O)CSc1nc2sc3c(c2c(=O)n1C1CCCCC1)CCN(C)C3,-0.5,15.2,3.9,2.3*
CCOC(=O)c1nnn(-c2nonc2N)c1CN(Cc1ccccc1)C(C)C,1.0,44.2*,1.6,0.1
Cc1ccccc1OCC(=O)N/N=C/c1ccc([N+](=O)[O-])c(O)c1,1.4,-12.7,-13.3,0.1
SMILES,GPR151 activ,TEAD-YAP block,MITF inh,FBW7 activator
CCCOC(=O)c1cccc(NC(=O)COc2ccccc2Br)c1,-0.3,50.4*,6.6,0.2
CC(=O)Nc1cccc(-c2cnn3c(N4CCCCC4CCO)ccnc23)c1 (configuration not stated),-0.1,-3.1,-9.8,0.0
Cc1ccn2cc(-c3ccccc3Cl)nc2c1,-6.5,70.7*,11.2,0.2
Oc1c(I)cc(Cl)c2cccnc12,0.1,-7.3,4.4,-0.2
CCOc1ccccc1CN1CCN(Cc2ccc(O)cc2)CC1CCO (configuration not stated),0.5,1.2,10.1,0.1
Cc1ccc(Nc2c(Cl)c(Cl)nc(Cl)c2C(F)(F)F)cc1,-0.4,66.7*,12.8,0.1
CN(C)c1ccc(/C=C2\N=C(c3ccccc3F)N(c3ccc(O)cc3)C2=O)cc1,0.3,59.5*,10.1,0.1
COCCNc1ccnc2c(-c3ccc4c(c3)OCO4)cnn12,-2.4,50.7*,9.9,0.2
COc1ccc(N2C(=O)C3CCCN3C2c2cc(OC)ccc2OC)cc1 (configuration not stated),0.2,9.4,18.3,0.8
COc1ccc(-c2nnc(/C=C/c3cccs3)o2)cc1,-11.4,72.4*,10.0,0.5
OCCC1CCCCN1c1ccnc2c(-c3cccc(C(F)(F)F)c3)cnn12 (configuration not stated),-1.5,55.1*,-7.5,-0.2
COc1cc2cc(C#N)c(SCC(=O)NCc3cccs3)nc2cc1OC,-0.8,-1.7,-8.4,0.0
O=C(N/N=C/c1c(O)ccc2ccccc12)C(=O)N1CCCC1,0.8,16.4,-96.0,-0.2
O=C(Cc1ccc2c(c1)OCO2)Nc1cc(Nc2ccccc2-c2ncn[nH]2)c(F)cn1,-0.9,54.0*,19.5,1.1
COc1ccc(-n2nc(C(=O)NCC(=O)Nc3cc(OC)c(OC)c(OC)c3)c3ccccc3c2=O)cc1OC,0.5,49.0*,5.1,0.3
c1cncc(CNc2nc(N3CCOCC3)nc3c2ncn3-c2ccsc2)c1,-1.6,45.2*,9.5,-0.1
COc1ccc(O)c(CN2CCCCC2)c1,-0.3,-8.9,-3.9,-0.4
c1ccc(N2CCN(c3nc(NCc4cccnc4)c4ncn(-c5ccsc5)c4n3)CC2)nc1,-2.4,50.9*,6.0,-0.1
COc1ccc(/C=C2/C(=O)NC(=O)N(Cc3ccccc3)C2=O)cc1OC,-0.2,2.4,14.0,0.2
Cc1ccc(CN(C(=O)COc2ccccc2C)C2CCS(=O)(=O)C2)o1 (configuration not stated),0.5,-1.4,9.0,0.6
Cc1cc(C(=O)N/N=C/c2ccccc2O)n[nH]1,1.9,-44.9,27.6,-0.1
CN1/C(=C/C=C/c2cc(-c3ccc(Cl)cc3)cc(-c3ccc(Cl)cc3)[n+]2C)C(C)(C)c2ccccc21,2.7,94.1*,59.3*,-0.7
O=C(CCl)Nc1ccc(CN2CCCCC2)cc1,-1.2,-3.7,15.7,0.4
CCCCCOc1ccc(C(=O)Nc2cc(C)on2)cc1,-1.8,-13.6,6.0,-0.1
CCOC(=O)c1cccc(NC(=O)c2ccccn2)c1,-3.7,-35.5,-0.3,0.1
SMILES,GPR151 activ,TEAD-YAP block,MITF inh,FBW7 activator
CC(C)C(=O)/C(=C/c1ccc(Cl)cc1Cl)n1cncn1,1.3,73.1*,7.9,0.0
CCOC(=O)C1Nc2c(ccc(C(=O)O)c2C)C2C=CCC12 (configuration not stated),0.6,12.7,65.5*,-1.2
COc1ccc(-n2c(/C=C/N(C)C)c([N+](=O)[O-])c3ccc(O)c(CN(C)C)c32)cc1,-0.6,37.6*,5.4,0.2
CCOc1ccc(N2C(=O)CC(NCc3ccccc3F)C2=O)cc1 (configuration not stated),-0.2,9.9,-13.5,-0.1
COc1ccc(CN2CCN(C(=O)c3ccccc3F)CC2)cc1OCc1ccccc1,1.9,4.1,43.0,0.2
Cc1ccc(/C=N/NC(=O)c2cc(Br)ccc2OC(C)C)o1,-1.9,46.0*,-17.0,-0.2
Cc1ccnc(NC(=O)CSc2nnc3c4ccccc4n(CCc4ccccc4)c3n2)c1,-1.2,35.5*,3.3,0.1

# Screening data deposited in PubChem BioAssay by The Scripps Research Institute Molecular Screening Center.
